Source: PubChem BioAssay

Assay: COS7 lysate on small-molecule microarray, probe aHis, 635 nm (AID 1123);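 note: z-score combines 667nm fluorescence intensity with signal-to-noise per printed compound spot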
Conditions: COS7 cell lysate, fluorescence, higher = more signal
Molecule `O=C1C2C=CC(C(O)c3cc(C(F)(F)F)cc(C(F)(F)F)c3)N(Nc3ccc([N+](=O)[O-])cc3)C2C(=O)N1c1ccccc1` (centres undefined) has a composite z-score of 2.74.
In the case of `COCCOC(=O)N1C(=O)[C@@]2(c3cc(C#CC4(O)CCCCCC4)ccc31)[C@H](C(=O)N1CCCCCCC1)[C@H]1C(=O)O[C@H](c3ccccc3)[C@H](c3ccccc3)N1[C@@H]2c1ccc(OCCO)cc1`, the composite z-score is reported as 3.34.
For `CC(C)CNC(=O)[C@@H]1c2ccccc2C(=O)N(Cc2cc(F)cc(C(F)(F)F)c2)[C@H]1c1ccc(CO)cc1`, the composite z-score was 1.07.
`CCOC(=O)[C@H]1C/C=C/C[C@H](C(=O)OCC)C(=O)O[C@H]2[C@@H](OC)O[C@H](CO)[C@@H](OC(=O)CCc3ccccc3)[C@@H]2OC1=O` showed a composite z-score of -0.188.
Molecule `C=CC[C@@]1(C(=O)O)N=C(c2ccc(OCCCO)cc2)O[C@@H]1c1ccccc1` has a composite z-score of 2.71.
In the case of `CCOC(=O)[C@@H]1[C@@H]2C(=O)N(CC)C(=O)[C@@H]2C[C@@H]1Sc1ccccc1`, the composite z-score is reported as 1.84.
In the case of `CC(C)CN1C(=O)[C@@]2(c3ccc([N+](=O)[O-])cc3)CC(=O)N(CC34CC5CC(CC(C5)C3)C4)[C@@H]2c2ccc(CO)cc21`, the composite z-score is reported as 0.0815.
In the case of `C=CC[C@@]1(C(=O)N2CCCCC2)N=C(c2ccc(OCCCO)cc2)O[C@@H]1c1ccccc1`, the composite z-score is reported as 2.39.
With `C=CCOC(=O)[C@H]1[C@@H]2C(=O)O[C@@H](c3ccccc3)[C@@H](c3ccccc3)N2[C@@H](c2ccc(OCCOC(=O)[C@H]3C[C@H]4C(=O)N[C@@H](Cc5ccccc5)C(=O)N4[C@H]3c3ccc(O)cc3)cc2)[C@]12C(=O)Nc1ccc(I)cc12` the composite z-score was 1.78.
